JMJD2A Tudor inh: blocks the human JMJD2A Tudor domain; O75164; AlphaScreen JMJD2A-Tudor / H3K4me3 peptide binding; Potency, µM (titrated, usually from 114 µM), without a hit: top-dose activity change, negative = inhibition, most hits filed as inhibitors; actives 4.4% (n = 390,000); AID 504339; further: on the % scale 0 is the no-effect control and ±100 the full control effect; nearly all actives have a fitted effect of over 50% in size
ALOX12 inh: ALOX12 (human) lipoxygenase inhibition | Potency, µM (titrated, usually from 108 µM), for inactives: top-dose activity change, negative = inhibition, hits mostly inhibitors | actives 1.1% (n = 580,000) | P18054 | purified 12hLO, xylenol orange hydroperoxide absorbance; further: on the % scale 0 is the no-effect control and ±100 the full control effect
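Hydroperoxide product was detected by ferrous iron/xylenol orange as the 573 to 405 nm absorbance ratio. Arachidonic acid at 40 uM (final) was turned over for 30 min at room temperature by 150 nM human 12hLO, pH 7.0 Hepes buffer, after 15 min compound preincubation.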
PLK1 PBD inh: inhibitors of human PLK1 polo-box domain binding; P53350; Plk1 PBD binding of FITC phosphopeptide, fluorescence polarization; Potency, µM, for the others: max response, negative = inhibition, hits mostly inhibitors; actives 2.8% (n = 360,000); AID 720504; further: series mostly up to about 57 µM; on the % scale 0 is the no-effect control and ±100 the full control effect; nearly all actives have a fitted effect of over 65% in size
HP1b chromo inh: inhibitors of HP1-beta chromodomain binding to methylated histone tails; P83916; actives 0.56% (n = 390,000); Potency, µM (top dose mostly 114 µM), for inactives: top-dose activity change, negative = inhibition, actives largely listed as inhibitors; AlphaScreen HP1-beta / biotin-H3K9me3 peptide binding; further: nearly all actives have a fitted effect of over 70% in size
Target sequence (P83916 whole entry, looked up): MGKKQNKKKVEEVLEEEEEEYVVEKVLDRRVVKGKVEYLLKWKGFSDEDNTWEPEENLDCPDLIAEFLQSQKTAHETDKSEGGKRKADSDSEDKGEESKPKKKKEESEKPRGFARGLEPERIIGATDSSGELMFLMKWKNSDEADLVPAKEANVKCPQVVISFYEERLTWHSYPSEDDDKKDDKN
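Compound inhibition of the preformed complex between 50 nM HP1-beta and 50 nM biotinylated H3K9me3 peptide was read by AlphaScreen. Buffer was PBS pH 7.4 with 0.01% Tween-20. Incubations ran 30 min at room temperature, with 10 ug/mL donor/acceptor beads.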
G9a inh: inhibitors of human histone lysine methyltransferase G9a; Q96KQ7; AID 504332; G9a H3K9 monomethylation, AlphaScreen, 2 h; Potency, µM (doses to about 102 µM), without a hit: top-dose activity, negative = inhibition, usual class: inhibitors; actives 8.8% (n = 350,000); further: on the % scale 0 is the no-effect control and ±100 the full control effect; nearly all actives have a fitted effect of over 75% in size
Target sequence (Q96KQ7 913-1193 limits assumed): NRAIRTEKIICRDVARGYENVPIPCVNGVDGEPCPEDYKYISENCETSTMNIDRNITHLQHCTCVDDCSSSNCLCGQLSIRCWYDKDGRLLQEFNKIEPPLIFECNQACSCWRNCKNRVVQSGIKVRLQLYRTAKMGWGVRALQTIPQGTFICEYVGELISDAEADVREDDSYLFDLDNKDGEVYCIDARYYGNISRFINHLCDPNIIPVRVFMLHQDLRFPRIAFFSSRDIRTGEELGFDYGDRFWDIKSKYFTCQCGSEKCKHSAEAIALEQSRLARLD
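Methyltransferase reactions run at room temperature for 2 h (20 nM enzyme, 500 nM biotin-H3K9 peptide, 20 uM SAM) after a 15 min compound preincubation; product detected by AlphaScreen beads and anti-H3K9me1 antibody.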
BAZ2B inh: blocks human BAZ2B. Q9UIF8. AlphaScreen BAZ2B-H3K14Ac peptide displacement. Potency, µM (top dose mostly 114 µM), inactives show at the top dose activity change, negative = inhibition, actives largely listed as inhibitors. actives 4.4% (n = 360,000); further: on the % scale 0 is the no-effect control and ±100 the full control effect; nearly all actives have a fitted effect of over 60% in size
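AlphaScreen displacement of biotin-H3(5-23)K14Ac peptide (50 nM final) from BAZ2B (50 nM final) in PBS pH 7.4, 0.01% Tween-20; complex preformed 30 min RT, then compounds (top 110 uM) 30 min RT, beads 20 min dark.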
TbPYK confirm: Trypanosoma brucei pyruvate kinase inhibition, cherry-pick confirmation; recombinant TbPYK, Kinase-Glo ATP luminescence; shares compounds with PLK1 PBD inh; Potency, µM (titrated, usually from 76.9 µM), for inactives: at the top dose activity change, negative = inhibition, actives largely listed as inhibitors; actives 67% (n = 890); further: on the % scale 0 is the no-effect control and ±100 the full control effect; nearly all actives have a fitted effect of over 70% in size
TbPYK ADP-Glo: TbPYK inhibition, orthogonal confirmation; actives 62% (n = 890); recombinant TbPYK, ADP-Glo luminescence, 60 min; Potency, µM (highest dose often 76.9 µM), for inactives: at the highest dose activity change, negative = inhibition, usual class: inhibitors; shares compounds with PLK1 PBD inh; further: on the % scale 0 is the no-effect control and ±100 the full control effect; nearly all actives have a fitted effect of over 75% in size
* marks the source's active call; other numbers are inactive results; ? = inconclusive; . = no result given; [ ] = remark or other dose. The list is not random: actives were taken first. Their share in the collection is about 9%. The call rests on the fitted dose curve; in most records, active means well fitted curve in the direction sought with a large enough effect; inconclusive means small, poorly fitted or top-dose-only effect, or another doubt; inactive means no such curve, though single readings can be large; an effect the other way counts as inactive or inconclusive. Potency means the concentration at half of the fitted maximal effect.

SMILES | JMJD2A Tudor inh | ALOX12 inh | PLK1 PBD inh | HP1b chromo inh | G9a inh | BAZ2B inh | TbPYK confirm | TbPYK ADP-Glo
CCc1ccc(NC(=O)N(Cc2ccc(C)cc2)Cc2cccn2-c2nnc(N3CCCC3=O)s2)cc1 | -29% | -17% | . | 3% | -11%[59 µM] | -11% | . | .
CC(=O)Nc1ccc(C(=O)CSc2nnc(-c3ccc(O)cc3)n2CC2CCCO2)cc1 (stereo not drawn) | 79µM* | ? | -17% | -14% | 20µM* | -28% | 16µM* | ?
Cc1cc(C)cc(NC(=O)CSc2nc3ccncc3[nH]2)c1 | -12% | 17% | -2% | 13% | -11% | 3% | . | .
CN(C(=O)COC(=O)CSc1ccc(C(N)=O)cc1[N+](=O)[O-])C1CCS(=O)(=O)C1 (stereo not drawn) | -10% | -3% | -14% | -3% | -41% | 6% | . | .
CN(C)c1oc(-c2ccccc2[N+](=O)[O-])nc1C#N | 16µM* | 7% | 27µM* | ? | 7.1µM* | -38% | 1.8µM* | 4.5µM*
O=C(Cc1ccccc1)Nc1cccc(N2C(=O)C=CC2=O)c1 | 20µM* | -23% | 5.3µM* | ? | 0.35µM* | ? | 5.6µM* | 8.9µM*
COc1ccc(OC)c(C2CC(=O)N3CN(c4ccccc4F)CSC3=C2C#N)c1 (stereo not drawn) | 22µM* | ? | ? | 14µM* | 2.2µM* | 22µM* | 5µM* | 10µM*
O=C1N=c2ccccc2=C1c1sc(=O)[nH]c1O | -16% | 60% | -11% | 26% | . | -15% | ? | ?
Cc1ccc(Cn2c(SCCN3CCCCC3)nc3c2c(=O)[nH]c(=O)n3C)cc1 | -22% | ? | 7.5µM* | -29% | 25µM* | 2% | 16µM* | 11µM*
COc1ccc(C2NC(=O)c3sc(=S)n(-c4ccccc4)c3N2)cc1 (stereo not drawn) | -13% | ? | ? | 25% | -43%[12.7 µM] | -12% | 7.1µM* | 13µM*
CC(=O)C1=C(S(=O)(=O)c2ccc(C)cc2)CS(=O)(=O)C1 | 22µM* | ? | 2.1µM* | 14µM* | 1.3µM* | ? | 4µM* | 5.6µM*
O=C(N/N=C/c1cccc(Br)c1)C1CC1 | . | 24% | . | . | . | . | . | .
COc1ccc(-n2c(C)cc(/C=C3\C(=O)NN(c4ccccc4)C3=O)c2C)cc1 | -21% | 1% | -16% | -3% | -18% | -27% | . | .
O=C(CSc1nnc(-c2ccco2)n1CC1CCCO1)c1ccc(F)cc1 (stereo not drawn) | 3.2µM* | -15% | 2.7µM* | ? | 45µM* | -23% | ? | 40µM*
O=S(=O)(Nc1cc(Sc2cccc3cccnc23)c(O)c2ccccc12)c1ccc(F)cc1 | 18µM* | ? | 1.5µM* | 18µM* | 2µM* | ? | 1.4µM* | 2.2µM*
COc1ccc(OC)c(C2CC(=O)N3CN(c4cccc(Cl)c4C)CSC3=C2C#N)c1 (stereo not drawn) | 18µM* | 11µM* | ? | ? | 1.4µM* | 32µM* | 16µM* | 7.9µM*
O=C(/C=C1\C(=O)Nc2ccccc21)/C=C1\C(=O)Nc2ccccc21 | ? | 8.9µM* | 8.4µM* | -1% | 7.1µM* | 45µM* | 18µM* | 18µM*

Assay outcomes: PubChem, National Center for Advancing Translational Sciences (NCATS)
